The values that follow come from PubChem BioAssay (NCI).

The panel holds about 83,000 compounds, 20% with a hit somewhere; the sample as a whole holds those more often.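 The test compound was applied at a single concentration to cells in 96-well plates for 48 hours, and percent growth was recorded.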 Values without a mark were called inactive. Calls of active or inactive are those of the source. How the source made its calls: active means growth percent below 10; inactive means the rest.

Among the test systems are NCI-H23 lung; NCI-H226 lung; NCI-H322M lung; HOP-62 NSCLC; NCI-H460 lung; HOP-92 NSCLC; NCI-H522 lung; A549/ATCC NSCLC; 786-0 renal; DU-145 prostate; MDA-MB-231 breast; RXF 393 renal; SF-268 CNS; SF-539 CNS; UACC-257 melanoma; M14 melanoma; COLO 205 colon; K-562 leukemia; MALME-3M melanoma; SF-295 CNS.
Common to all, as to assay: NCI-60 one-dose screen, 48 h (100 = growth as untreated, 0 = no growth, -100 = all killed)
What all share (details): 10 µM unless noted

As for `CCCn1cc2c3c(cccc31)[C@H]1C[C@@H](C)CN(C)[C@@H]1C2`, the growth was 77% in the assay with NCI-H23 lung; 93.4% in the assay on NCI-H226 lung; 89.4% in the assay with NCI-H322M lung; 86.4% with HOP-62 NSCLC; 95.7% with NCI-H460 lung; 29.7% in the assay on HOP-92 NSCLC. Further, the growth in the assay on NCI-H522 lung is 85.9%; in the assay with A549/ATCC NSCLC, 96%; in the assay with 786-0 renal it was 81.7%; in the assay on DU-145 prostate, 99.8%; in the assay on MDA-MB-231 breast it was 78.3%; in the assay with RXF 393 renal, 86.6%. The growth in the assay on SF-268 CNS is 94.8%; in the assay on SF-539 CNS, 85.1%; with UACC-257 melanoma, 78.6%; in the assay with M14 melanoma, 89.3%.

Regarding `CC(C)CCC1C(=O)NC(=O)NC1=O`, the growth in the assay on NCI-H23 lung is 99.4%; with NCI-H226 lung, 116%; in the assay on NCI-H322M lung, 94.4%; in the assay with HOP-62 NSCLC, 87.4%; in the assay with NCI-H460 lung, 97.7%; in the assay with HOP-92 NSCLC, 109%. Further, the growth was 79.4% with NCI-H522 lung; 78.5% in the assay on A549/ATCC NSCLC; 104% with 786-0 renal; 100% with COLO 205 colon; 109% in the assay on DU-145 prostate; 109% in the assay with K-562 leukemia. The growth with MALME-3M melanoma is 88.9%; with MDA-MB-231 breast it was 97.3%; with RXF 393 renal it was 117%; in the assay with SF-268 CNS, 96.2%; in the assay on SF-295 CNS, 98.4%; in the assay with UACC-257 melanoma it was 95.5%. Also, the growth with M14 melanoma is 99.9%.

For the compound `C[C@]12CC[C@H]3[C@@H](C[C@@H]4SC(Nc5cccc(F)c5)=N[C@@]45CC(=O)CC[C@]35C)[C@@H]1CCC2=O`, the growth with NCI-H23 lung is 55.1%; in the assay on NCI-H226 lung it was 71.9%; in the assay with NCI-H322M lung, 55.8%; in the assay with HOP-62 NSCLC, 20.4%; in the assay on HOP-92 NSCLC it was 68.9%; in the assay with NCI-H522 lung it was -43.7% (active). The growth in the assay with A549/ATCC NSCLC is 35.4%; in the assay with 786-0 renal, -13.9% (active); in the assay with COLO 205 colon it was 47.6%; with DU-145 prostate, 17.2%; in the assay with K-562 leukemia, -0.515% (active); in the assay on MALME-3M melanoma it was 22.8%. For the same compound, the growth with MDA-MB-231 breast is 38.2%; in the assay on RXF 393 renal, -28.4% (active); with SF-268 CNS, 55.7%; in the assay on SF-295 CNS, -18.8% (active); with SF-539 CNS, -5.93% (active); with UACC-257 melanoma it was 73%. In the assay on M14 melanoma, the growth was 44.8%.

As for `CCCCOC(N)=O`, the growth is 100% in the assay on NCI-H23 lung; 103% in the assay with NCI-H226 lung; 102% in the assay on NCI-H322M lung; 105% with HOP-62 NSCLC; 106% in the assay on NCI-H460 lung; 106% in the assay on NCI-H522 lung. Also, the growth in the assay with A549/ATCC NSCLC was 109%; in the assay with 786-0 renal it was 104%; in the assay with COLO 205 colon, 108%; in the assay on DU-145 prostate, 109%; in the assay on K-562 leukemia, 102%; in the assay on MDA-MB-231 breast it was 109%. In addition, the growth was 104% in the assay on SF-268 CNS; 105% in the assay on SF-295 CNS; 109% in the assay on SF-539 CNS; 110% in the assay with UACC-257 melanoma; 97.5% in the assay with M14 melanoma.

As to `COc1c(O)cc2c(c1OC)-c1ccc(SC)c(=O)cc1C(NC(C)=O)CC2` (stereo unspecified), the growth in the assay on NCI-H23 lung is 21.4%; in the assay on NCI-H226 lung it was 23.1%; in the assay on NCI-H322M lung, 41.1%; with HOP-62 NSCLC, 22.2%; in the assay with NCI-H460 lung, 3% (active); in the assay with NCI-H522 lung, -46.8% (active). In addition, the growth in the assay with A549/ATCC NSCLC is 46.4%; in the assay with 786-0 renal, 19.1%; in the assay with COLO 205 colon, -44.6% (active); in the assay on DU-145 prostate it was -28.7% (active); in the assay with K-562 leukemia, -24.9% (active); in the assay with MALME-3M melanoma it was 39.9%. For the same compound, the growth was 2.58% (active) in the assay with MDA-MB-231 breast; 20.3% with RXF 393 renal; 29.7% with SF-268 CNS; 9.18% (active) with SF-295 CNS; -15% (active) in the assay with SF-539 CNS; 20.1% with UACC-257 melanoma. Also, the growth in the assay on M14 melanoma was 15.7%.

With `CC1(C)C=Cc2c(ccc3c2[N+]([O-])=C2C3=C[C@@]34NC(=O)[C@]5(CCCN5C3=O)C[C@@H]4C2(C)C)O1`, the growth is 63.2% with NCI-H23 lung; 84.5% in the assay with NCI-H226 lung; 67.5% in the assay on NCI-H322M lung; 54.5% in the assay with HOP-62 NSCLC; 73.4% in the assay on HOP-92 NSCLC; 25.6% in the assay on NCI-H522 lung. The growth is 54.7% with A549/ATCC NSCLC; 42.1% in the assay on 786-0 renal; 35.2% in the assay with COLO 205 colon; 43.3% in the assay with DU-145 prostate; 9.2% (active) in the assay with K-562 leukemia; 82.9% in the assay with MALME-3M melanoma. Moreover, the growth in the assay with MDA-MB-231 breast was 48.5%; in the assay on RXF 393 renal it was 32.8%; in the assay on SF-268 CNS it was 53.7%; in the assay with SF-295 CNS, 52.2%; in the assay with SF-539 CNS, 51.2%; in the assay with UACC-257 melanoma, 68.9%. In addition, in the assay with M14 melanoma, the growth is 61.6%.

As for `ClCc1ccc(Cl)c(Cl)c1`, the growth in the assay with NCI-H23 lung is 102%; with NCI-H226 lung it was 93.7%; with NCI-H322M lung it was 98.3%; in the assay with HOP-62 NSCLC it was 111%; in the assay with NCI-H460 lung, 103%; in the assay on NCI-H522 lung, 94.2%. In addition, the growth was 107% with A549/ATCC NSCLC; 95.4% with 786-0 renal; 116% with COLO 205 colon; 106% in the assay with DU-145 prostate; 107% in the assay with K-562 leukemia; 83% in the assay on MALME-3M melanoma. Besides, the growth in the assay with MDA-MB-231 breast is 108%; in the assay with SF-268 CNS, 101%; in the assay on SF-295 CNS, 94.4%; in the assay on SF-539 CNS, 99.6%; in the assay with UACC-257 melanoma, 98.3%; with M14 melanoma, 95.3%.

On to `O=C=Nc1ccc(Br)cc1`, for which the growth is 101% in the assay with NCI-H23 lung; 98.8% in the assay with NCI-H226 lung; 100% in the assay on NCI-H322M lung; 119% in the assay with HOP-62 NSCLC; 103% in the assay on NCI-H460 lung; 100% with NCI-H522 lung. Besides, the growth was 113% in the assay on A549/ATCC NSCLC; 95.5% with 786-0 renal; 111% in the assay with COLO 205 colon; 107% with DU-145 prostate; 99.6% in the assay on K-562 leukemia; 108% in the assay with MALME-3M melanoma. Further, the growth in the assay on MDA-MB-231 breast is 108%; in the assay on RXF 393 renal it was 103%; in the assay on SF-268 CNS, 111%; with SF-295 CNS, 94.8%; in the assay with SF-539 CNS it was 110%; in the assay on UACC-257 melanoma it was 110%. The growth with M14 melanoma was 100%.
